An excerpt weighted towards active compounds, which were near 13% of everything screened.
CHOP inh – CHOP inhibition in unfolded protein response. CHO-K1 CHOP-promoter luciferase, tunicamycin-induced, 15-18 h. inhibition, % at 10 µM. hit rate 3.8% among 220,000. AID 2732;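 active = compounds that reduced the stress-induced luciferase reporter signal by more than about 70% of percent inhibition, limit read from the data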
WT yeast gro inh – growth inhibition of WT yeast, mitochondrial fusion screen; mitochondrial fusion phenotypic screen, WT strain; hit rate 2.1% among 190,000; inhibition, % at 10 µM; in the data active = inhibition above about 58%; tested in S. cerevisiae
RAM inhibit – blocks the yeast RAM network; S. cerevisiae dse1pr::URA3 reporter, 5-FOA growth OD615, 2 d; analog-sensitive cbk1-as2 kinase mutant strain; inhibition, % at 50 µM; hit rate 1.8% among 190,000; AID 868;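 active = inhibition above a set limit, 3 SD over mean compound inhibition, cut at about 8.4% in these data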;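 note: inhibition rescues growth on 5-FOA so higher OD means more RAM inhibition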
L major viab – inhibitors of Leishmania major promastigote growth; Leishmania major promastigotes, resazurin fluorescence viability; inhibition, % at 10 µM; hit rate 9% among 200,000; AID 1063; in the data active = inhibition above about 50%;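 note: promastigotes grown with compound for 44 hours at 28 °C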
A number is an active result.

How did Cc1cccc(OCC(=O)Nc2ccccc2-c2ccccc2)c1 do in these assays?
CHOP inh: 85.0; WT yeast gro inh: inactive; RAM inhibit: inactive; L major viab: inactive

How did COc1ccc(C2C(C(=O)OC3CCCCC3)=C(C)Nc3nnnn32)c(OC)c1OC (configuration not stated) do in these assays?
CHOP inh: inactive; WT yeast gro inh: inactive; RAM inhibit: inactive; L major viab: 91

What do the screens show for `Cc1c(C(=O)N/N=C/c2ccc(-c3ccccc3[N+](=O)[O-])o2)sc(N)c1C#N`?
CHOP inh: inactive; WT yeast gro inh: inactive; RAM inhibit: inactive; L major viab: 71.1

How did COc1cc(-c2nnc(CSc3nnc(Nc4ccc(C(C)C)cc4)s3)o2)cc(OC)c1OC do in these assays?
CHOP inh: inactive; WT yeast gro inh: inactive; RAM inhibit: inactive; L major viab: 71

What do the screens show for `Cc1ccc2cc3c(NC(=O)c4ccco4)nn(CC(C)C)c3nc2c1`?
CHOP inh: 70; WT yeast gro inh: inactive; RAM inhibit: inactive; L major viab: inactive

How did COc1cc(OC)cc(C(=O)Nn2cc(C(=O)Nc3ccc(F)cc3F)c3ccccc3c2=O)c1 do in these assays?
CHOP inh: inactive; WT yeast gro inh: inactive; RAM inhibit: inactive; L major viab: inactive

How did COc1ccc(-n2c(C)cc(/C=C3\C(=O)NN(c4ccccc4)C3=O)c2C)cc1 do in these assays?
CHOP inh: inactive; WT yeast gro inh: inactive; RAM inhibit: inactive; L major viab: inactive

Results for Cc1c(NS(=O)(=O)c2ccc(Cl)c(C(=O)OCC(=O)NCc3ccco3)c2)c(=O)n(-c2ccccc2)n1C ?
CHOP inh: inactive; WT yeast gro inh: inactive; RAM inhibit: inactive; L major viab: inactive

How did CC(=O)Nc1ccc(S(=O)(=O)Nc2nnc(CC(C)(C)C)s2)cc1 do in these assays?
CHOP inh: inactive; WT yeast gro inh: inactive; RAM inhibit: inactive; L major viab: inactive

What do the screens show for `CNCc1c(OCc2ccccc2F)ccc2ccccc12`?
CHOP inh: inactive; WT yeast gro inh: inactive; RAM inhibit: inactive; L major viab: 56

How did COc1ccc(NC(=O)CN2CCC(NC(=O)C3CCCCC3)CC2)cc1 do in these assays?
CHOP inh: inactive; WT yeast gro inh: inactive; RAM inhibit: inactive; L major viab: 70.1

What do the screens show for `COc1ccc(C(=O)CSc2nc3ccccc3n2CC(=O)c2ccccc2)cc1`?
CHOP inh: inactive; WT yeast gro inh: inactive; RAM inhibit: inactive; L major viab: inactive

How did CC(C)Oc1ccc(/C=N/NC(=O)c2ccc(N(Cc3ccccc3)S(C)(=O)=O)cc2)cc1 do in these assays?
CHOP inh: inactive; WT yeast gro inh: inactive; RAM inhibit: inactive; L major viab: inactive

Results for O=C1CCN(S(=O)(=O)c2ccccc2)CCN1CCOCc1cccc(F)c1 ?
CHOP inh: inactive

What do the screens show for `O=C(C1CCN(C2CCN(C/C=C/c3ccccc3)CC2)CC1)N1CCOCC1`?
CHOP inh: inactive; WT yeast gro inh: inactive; RAM inhibit: inactive; L major viab: 59.4

What do the screens show for `Nc1nc(C(F)(F)F)cc(=O)n1N`?
CHOP inh: inactive; WT yeast gro inh: inactive; RAM inhibit: inactive; L major viab: inactive

How did COc1cc(C=C(c2nc3ccccc3s2)c2nc3ccccc3s2)ccc1O do in these assays?
CHOP inh: 74; WT yeast gro inh: inactive; RAM inhibit: inactive; L major viab: 97

How did COCCNC(=O)C1CCC(Cn2c(=S)[nH]c3ccccc3c2=O)CC1 (configuration not stated) do in these assays?
CHOP inh: inactive; WT yeast gro inh: inactive; RAM inhibit: inactive; L major viab: inactive

Results for COc1ccc(/C=C/C(=O)c2ccccc2)c(OC)c1 ?
CHOP inh: inactive; WT yeast gro inh: inactive; RAM inhibit: inactive; L major viab: 74.2

Results for C#CCNC(=O)C1=C[C@@H](C)C[C@@H](OCc2ccc(CO)cc2)O1 ?
CHOP inh: inactive; WT yeast gro inh: inactive; RAM inhibit: inactive; L major viab: inactive

Results for CCOC(CCn1c(SCc2ccc([N+](=O)[O-])cc2)nc2ccccc2c1=O)OCC ?
CHOP inh: inactive; WT yeast gro inh: inactive; RAM inhibit: inactive; L major viab: 51

What do the screens show for `Cc1cccc(-c2noc(CN(C(C)C)S(=O)(=O)c3ccc(F)cc3)n2)c1`?
CHOP inh: inactive; WT yeast gro inh: inactive; RAM inhibit: 8.5; L major viab: inactive

Results for O=C(CSc1nnc(-c2ccco2)c(-c2ccco2)n1)Nc1ccccc1 ?
CHOP inh: inactive; WT yeast gro inh: inactive; RAM inhibit: inactive; L major viab: 75

How did C[C@@H](C(=O)Nc1nc(-c2ccccn2)cs1)N1C(=O)C2CCCCC2C1=O (some centres not stated) do in these assays?
CHOP inh: inactive; WT yeast gro inh: inactive; RAM inhibit: inactive; L major viab: 100

Results for COc1ccc(-n2cc(CNC3CCC(O)CC3)c(-c3cccc(F)c3)n2)cc1 (configuration not stated) ?
CHOP inh: inactive; WT yeast gro inh: inactive; RAM inhibit: inactive; L major viab: 84

What do the screens show for `O=C(Cn1c(=O)oc2cccnc21)Nc1ccccc1Oc1ccc(Cl)cc1Cl`?
CHOP inh: inactive

How did COc1ccc(-c2c(=O)n(OCc3ccccc3[N+](=O)[O-])c3ccccc3[n+]2[O-])c(OC)c1 do in these assays?
CHOP inh: inactive; WT yeast gro inh: inactive; RAM inhibit: inactive; L major viab: inactive

Results for CN(C)CCNC(C(=O)Nc1cccc(C(F)(F)F)c1)c1ccccc1 (configuration not stated) ?
CHOP inh: inactive; WT yeast gro inh: inactive; RAM inhibit: inactive; L major viab: inactive

Results for Fc1ccc(-c2csc(=S)[nH]2)cc1 ?
CHOP inh: inactive; WT yeast gro inh: 62; RAM inhibit: inactive; L major viab: 93

How did CN(c1ccc(C(=O)NCc2ccc3c(c2)OCO3)cc1)S(=O)(=O)c1ccccc1 do in these assays?
CHOP inh: inactive; WT yeast gro inh: inactive; RAM inhibit: inactive; L major viab: inactive

What do the screens show for `COC(=O)N/N=C(\C)c1ccc(OC(F)F)cc1`?
CHOP inh: inactive; WT yeast gro inh: inactive; RAM inhibit: inactive; L major viab: inactive

What do the screens show for `CCC(C)NC(=O)c1ccccc1NC(=O)C1COc2ccccc2O1` (configuration not stated)?
CHOP inh: inactive; WT yeast gro inh: inactive; RAM inhibit: 8.8; L major viab: inactive

Results for CCc1nnc(NC(=O)c2ccc(S(=O)(=O)N3CCCCC3C)cc2)s1 (configuration not stated) ?
CHOP inh: inactive; WT yeast gro inh: inactive; RAM inhibit: inactive; L major viab: inactive

How did O=C(NC1CCN(Cc2ccccc2)CC1)c1ccc2c(c1)OCCCO2 do in these assays?
CHOP inh: inactive

How did O=C(NNC(=O)C1CCN(Cc2cccc(F)c2)CC1)c1cccs1 do in these assays?
CHOP inh: inactive; WT yeast gro inh: inactive; RAM inhibit: inactive; L major viab: inactive

What do the screens show for `Cn1c(N2CCOCC2)c(/C=N/O)c2ccccc21`?
CHOP inh: inactive; WT yeast gro inh: inactive; RAM inhibit: inactive; L major viab: inactive

What do the screens show for `O=C(NN=C1c2ccccc2-c2ccccc21)c1cccc(Br)c1`?
CHOP inh: 76.6; WT yeast gro inh: inactive; RAM inhibit: inactive; L major viab: 89.4

Screening results: PubChem BioAssay, several laboratories
